# Values joined by “and” are separate entries in the source; they are usually repeats but may differ in a detail not shown here. Identical values can stand only once. Results filed as inconclusive are left out. A call without a number means that no potency is given here. The source holds several records for some structures; these can differ, active in one and inactive in another. Active and inactive are the calls of the source. Unless noted, calls come from the whole dose curve; as a rule, active = well fitted curve in the direction sought with a large enough effect in the repeat runs; inconclusive = weak or mixed curves; inactive = no such curve, though single readings can be large; an effect the other way counts as inactive or inconclusive.
# Columns and labels:
# [1] = qHTS assay to test for compound auto fluorescence at 535 nm (green) in HEK293 cells (AID 720680)
# [2] = qHTS assay to test for compound auto fluorescence at 460 nm (blue) in HEK293 cell free culture (AID 720681)
# In short: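 Blue fluorescence (Ex 405/Em 460 nm, triamterene-equivalent) was read immediately after pin transfer of compound or DMSO into medium (DMEM, 10% FBS) without cells.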
# [3] = qHTS assay to test for compound auto fluorescence at 535 nm (green) in HEK293 cell free culture (AID 720682)
# In short: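 Measurement is a direct plate read of green fluorescence (485 nm in, 535 nm out) after compound addition to serum-supplemented DMEM lacking cells, with fluorescein used to express intensities.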
# [4] = qHTS assay to test for compound auto fluorescence at 590 nm (red) in HEK293 cell free culture (AID 720683)
# In short: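 Red-channel autofluorescence of compounds in culture medium (DMEM, 10% FBS), no cells, measured at 540/590 nm. Rose Bengal sodium is the reference fluorophore for equivalence.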
# [5] = qHTS assay to test for compound auto fluorescence at 590 nm (red) in HepG2 cell free culture (AID 720684)
# In short: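 Plate contents were MEM with 10% FBS plus test compound or DMSO, no cells. Fluorescence was recorded with 540 nm excitation and 590 nm emission.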
# [6] = qHTS assay to test for compound auto fluorescence at 460 nm (blue) in HepG2 cell free culture (AID 720685)
# In short: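 Compound (23 nL) or DMSO pinned into cell-free MEM with 10% FBS; blue fluorescence read at 405/460 nm excitation/emission, expressed as auto-fluorescence equivalency to triamterene.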
# [7] = qHTS assay to test for compound auto fluorescence at 535 nm (green) in HepG2 cell free culture (AID 720686)
# [8] = qHTS assay to test for compound auto fluorescence at 460 nm (blue) in HepG2 cells (AID 720687)
# In short: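 Blue-channel autofluorescence (Ex/Em 405/460 nm, triamterene-equivalent) was measured after 1 hr compound exposure at 37 C, 5% CO2. Cells were HepG2, plated overnight at 37 C in MEM plus 10% FBS.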
# [9] = biological target: Glucocorticoid receptor (Homo sapiens) (UniProt P04150); experiment: qHTS assay to identify small molecule agonists of the glucocorticoid receptor (GR) signaling pathway (AID 720691; active = well fitted activation curve with a large enough effect in the signal ratio in the repeat runs, not every such curve was filed as active; the % refers to the signal ratio; note: potency is the fitted concentration of half-maximal effect)
# Glucocorticoid receptor (Homo sapiens), sequence (P04150 whole entry, looked up): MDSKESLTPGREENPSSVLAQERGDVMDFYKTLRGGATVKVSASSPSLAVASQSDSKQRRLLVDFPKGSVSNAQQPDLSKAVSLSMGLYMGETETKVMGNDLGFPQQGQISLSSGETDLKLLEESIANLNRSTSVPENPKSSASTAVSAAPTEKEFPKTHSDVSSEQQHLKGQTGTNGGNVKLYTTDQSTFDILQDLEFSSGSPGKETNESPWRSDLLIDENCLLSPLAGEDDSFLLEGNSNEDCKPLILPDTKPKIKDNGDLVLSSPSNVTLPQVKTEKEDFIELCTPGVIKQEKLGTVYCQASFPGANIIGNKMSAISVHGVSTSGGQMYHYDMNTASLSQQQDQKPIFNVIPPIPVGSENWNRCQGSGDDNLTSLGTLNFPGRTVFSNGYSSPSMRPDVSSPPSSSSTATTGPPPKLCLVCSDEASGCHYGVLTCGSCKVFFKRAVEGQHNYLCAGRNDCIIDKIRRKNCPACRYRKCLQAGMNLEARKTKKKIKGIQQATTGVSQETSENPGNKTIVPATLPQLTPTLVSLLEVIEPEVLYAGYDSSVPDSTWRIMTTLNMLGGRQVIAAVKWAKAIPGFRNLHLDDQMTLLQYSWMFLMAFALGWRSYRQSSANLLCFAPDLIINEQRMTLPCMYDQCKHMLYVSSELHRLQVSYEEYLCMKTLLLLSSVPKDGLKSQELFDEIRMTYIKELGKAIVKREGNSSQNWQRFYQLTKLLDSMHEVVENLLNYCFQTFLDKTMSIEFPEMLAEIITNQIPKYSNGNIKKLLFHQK
# In short: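 GR-bla HeLa cells (beta-lactamase reporter under glucocorticoid response element) were plated 4 h at 37 C/5% CO2, given compounds in DMSO, and incubated 18 h at 37 C. LiveBLAzer B/G FRET substrate was added for 2 h at room temperature, then fluorescence intensity read.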
# [10] = biological target: Glucocorticoid receptor (Homo sapiens) (UniProt P04150); experiment: qHTS assay to identify small molecule antagonists of the glucocorticoid receptor (GR) signaling pathway (AID 720692; active = well fitted inhibition curve with a large enough effect in the signal ratio in the repeat runs, not every such curve was filed as active; the % refers to the signal ratio; note: potency is the fitted concentration of half-maximal effect)
# In short: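 GR-bla HeLa cells (beta-lactamase reporter under glucocorticoid response element) were pre-plated 4 h at 37 C, treated with compounds plus 5 nM dexamethasone (final) for 18 h, then read by LiveBLAzer B/G FRET fluorescence after 2 h.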
# [11] = qHTS assay to identify small molecule antagonists of the glucocorticoid receptor (GR) signaling pathway - cell viability counter screen (AID 720693); note: nearly all actives have a fitted effect of over 55% in size
# [12] = qHTS assay for identifying genotoxic compounds that show differential cytotoxicity against isogenic chicken DT40 cell lines with known DNA damage response pathways - wild type cell line (AID 743012); note: nearly all actives have a fitted effect of over 60% in size; note: potency is the fitted concentration of half-maximal effect
# In short: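 Parental DNA repair-proficient DT40 cells, 300 per well, were pre-incubated ~0.5 h at 37 C/5% CO2, pin-dosed with compounds in DMSO, then incubated 40 h. Viability was read as CellTiter-Glo luminescence after 30 min at room temperature.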
# [13] = qHTS assay for identifying genotoxic compounds that show differential cytotoxicity against isogenic chicken DT40 cell lines with known DNA damage response pathways - Rev3 mutant cell line (AID 743014); note: nearly all actives have a fitted effect of over 55% in size; note: potency is the fitted concentration of half-maximal effect
# [14] = qHTS assay for identifying genotoxic compounds that show differential cytotoxicity against isogenic chicken DT40 cell lines with known DNA damage response pathways - Rad54/Ku70 mutant cell line (AID 743015); note: nearly all actives have a fitted effect of over 60% in size; note: potency is the fitted concentration of half-maximal effect
# [15] = qHTS assay to identify small molecule antagonists of the androgen receptor (AR) signaling pathway - cell viability counter screen (AID 743033; note: nearly all actives have a fitted effect of over 45% in size)
# [16] = biological target: Androgen receptor (Homo sapiens) (UniProt P10275); experiment: qHTS assay to identify small molecule antagonists of the androgen receptor (AR) signaling pathway (AID 743035; active = well fitted inhibition curve with a large enough effect in the signal ratio in the repeat runs, not every such curve was filed as active; the % refers to the signal ratio)
# Androgen receptor (Homo sapiens), sequence (P10275 whole entry, looked up): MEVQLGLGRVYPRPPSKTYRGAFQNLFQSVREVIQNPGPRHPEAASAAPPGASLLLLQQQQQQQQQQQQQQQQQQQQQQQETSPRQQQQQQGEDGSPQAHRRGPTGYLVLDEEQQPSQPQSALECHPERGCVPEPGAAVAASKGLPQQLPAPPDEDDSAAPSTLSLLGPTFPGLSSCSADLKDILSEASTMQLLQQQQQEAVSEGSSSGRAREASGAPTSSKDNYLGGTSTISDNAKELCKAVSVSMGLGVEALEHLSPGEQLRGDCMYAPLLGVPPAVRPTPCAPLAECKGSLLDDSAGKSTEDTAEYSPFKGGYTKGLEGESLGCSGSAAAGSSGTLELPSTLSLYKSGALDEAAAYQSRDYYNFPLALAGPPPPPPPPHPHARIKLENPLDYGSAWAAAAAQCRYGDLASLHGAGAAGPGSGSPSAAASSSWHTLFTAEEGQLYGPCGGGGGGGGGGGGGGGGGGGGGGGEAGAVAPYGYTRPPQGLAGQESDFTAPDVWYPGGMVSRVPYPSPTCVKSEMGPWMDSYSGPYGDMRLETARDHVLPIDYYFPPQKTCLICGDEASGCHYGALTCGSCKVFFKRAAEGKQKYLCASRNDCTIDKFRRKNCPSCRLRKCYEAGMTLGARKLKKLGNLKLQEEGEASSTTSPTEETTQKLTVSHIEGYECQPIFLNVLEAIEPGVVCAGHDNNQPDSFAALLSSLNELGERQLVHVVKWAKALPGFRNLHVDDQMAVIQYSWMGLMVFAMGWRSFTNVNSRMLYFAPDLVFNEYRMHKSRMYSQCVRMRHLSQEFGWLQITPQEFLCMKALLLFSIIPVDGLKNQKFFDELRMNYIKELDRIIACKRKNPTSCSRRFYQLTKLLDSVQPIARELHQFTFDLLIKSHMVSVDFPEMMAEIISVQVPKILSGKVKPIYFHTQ
# In short: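 HEK293 cells stably carrying a UAS-driven beta-lactamase reporter (AR-UAS-bla GripTite) were plated for 4 h at 37C, then given compound and the agonist R1881 and incubated 16 h. Reporter activity was read by LiveBLAzer B/G FRET fluorescence after 2 h at room temperature.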
# [17] = qHTS assay to identify small molecule antagonists of the androgen receptor (AR) signaling pathway using the MDA cell line - cell viability counter screen (AID 743041; note: nearly all actives have a fitted effect of over 45% in size)
# In short: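 R1881-driven MDA-kb2 AR-luc cells, 3,000/well, were dosed with library compounds for 16 h; cell health came from CellTiter-Fluor fluorescence in the reporter wells.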
# [18] = biological target: Androgen receptor (Homo sapiens) (UniProt P10275); experiment: qHTS assay to identify small molecule antagonists of the androgen receptor (AR) signaling pathway using the MDA cell line (AID 743042; note: nearly all actives have a fitted effect of over 55% in size)
# In short: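 Antagonist mode: compounds plus R1881 agonist added to MDA-kb2 AR-luc cells, incubated 16 h at 37C. Luciferase reporter luminescence quantified, with multiplexed CellTiter-Fluor readout for cell viability.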
# [19] = qHTS assay to identify small molecule antagonists of the thyroid receptor (TR) signaling pathway - cell viability counter screen (AID 743064); note: nearly all actives have a fitted effect of over 50% in size; note: potency is the fitted concentration of half-maximal effect
# In short: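 Compounds were tested on GH3.TRE-Luc cells in the presence of T3 at 1 nM final. Following 23.5 h at 37 °C, cell viability was quantified by CellTiter-Fluor.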
# [20] = qHTS assay to identify small molecule antagonists of the thyroid receptor (TR) signaling pathway (AID 743065); note: nearly all actives have a fitted effect of over 55% in size; note: potency is the fitted concentration of half-maximal effect
# In short: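 Antagonism measured as loss of luciferase signal in GH3 cells stably carrying a TRE-luciferase reporter, co-treated with compound and T3 (1 nM final) for 23.5 h at 37 C. Viability was read in the same well by CellTiter-Fluor.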
Compound,outcome [1],outcome [2],outcome [3],outcome [4],outcome [5],outcome [6],outcome [7],outcome [8],Potency [9],Potency [10],Potency [11],Potency [12],Potency [13],Potency [14],outcome [15],Potency [16],Potency [17],Potency [18],Potency [19],Potency [20]
COCC(C)N (centres undefined),inactive,inactive,inactive,inactive,inactive,inactive,inactive,inactive,inactive,inactive,inactive,inactive,inactive,inactive,inactive,inactive,inactive,inactive,inactive,inactive
CCCCOC(=O)CCCCCCCCC(=O)OCCCC,inactive,inactive,inactive,inactive,inactive,inactive,inactive,inactive,inactive,inactive,inactive,inactive,68.6 µM (active),inactive,inactive,–,inactive,–,–,inactive
Cc1cnc(NC(=O)C2=C(O)c3ccccc3S(=O)(=O)N2C)s1,inactive,inactive,inactive,inactive,inactive,inactive,inactive,inactive,inactive,inactive,inactive,26.6 µM (active) and inactive and 6.86 µM (active),inactive and 27.4 µM (active) and 8.63 µM (active),inactive and 27.3 µM (active),inactive,–,inactive,–,inactive,inactive
CC(=O)c1ccc(S(=O)(=O)NC(=O)NC2CCCCC2)cc1,inactive,inactive,inactive,inactive,inactive,inactive,inactive,inactive,inactive,inactive,–,inactive,inactive,inactive,inactive,inactive,inactive,inactive,inactive,inactive
COc1ccccc1O,inactive,inactive,inactive,inactive,inactive,inactive,inactive,inactive,inactive,inactive,–,inactive,inactive,inactive,inactive,–,inactive,–,inactive,inactive
O=c1c(-c2ccc(O)cc2)coc2cc(O)cc(O)c12,inactive,inactive,inactive,inactive,inactive,inactive,inactive,inactive,inactive,–,–,11.9 µM (active) and 30.6 µM (active),21.1 µM (active) and 53.5 µM (active) and 48.6 µM (active),11.9 µM (active) and 47.7 µM (active) and 27.3 µM (active),inactive,–,inactive,inactive,21.1 µM (active) and 47.7 µM (active),11.9 µM (active) and 47.7 µM (active) and 21.7 µM (active)
C[C@]12C[C@H](O)[C@H]3[C@@H](CCC4=CC(=O)CC[C@@]43C)[C@@H]1CC[C@@H]2C(=O)CO,inactive,inactive,inactive,inactive,inactive,inactive,inactive,inactive,169 nM (active) and 69.3 nM (active) and 123 nM (active),674 nM (active) and 390 nM (active),–,inactive,inactive,48.6 µM (active),inactive,–,inactive,–,inactive,inactive
C#C[C@]1(O)CC[C@H]2[C@@H]3CCC4=CC(=O)CC[C@@H]4[C@H]3CC[C@@]21CC,inactive,inactive,inactive,inactive,inactive,inactive,inactive,inactive,inactive,–,–,inactive and 24.3 µM (active),inactive and 27.3 µM (active),inactive and 19.3 µM (active) and 54.5 µM (active),inactive,–,inactive,–,inactive,27.3 µM (active)
CC(C)(C)NCC(O)c1ccc(O)c(CO)c1 (centres undefined),inactive,inactive,inactive,inactive,inactive,inactive,inactive,inactive,inactive,inactive,–,inactive,inactive,inactive,inactive,–,inactive,–,inactive,inactive
Cc1ccc(O)c(-n2nc3ccccc3n2)c1,inactive,inactive,inactive,inactive,inactive,inactive,inactive,inactive,inactive,inactive,–,inactive,inactive,26.6 µM (active) and inactive,inactive,–,inactive,–,inactive,inactive
CC1=NN(c2ccccc2)C(=O)C1,inactive,inactive,inactive,inactive,inactive,inactive,inactive,inactive,inactive,inactive,–,inactive,inactive,inactive,inactive,–,inactive,–,inactive,inactive
Cc1c(N(C)CS(=O)(=O)O)c(=O)n(-c2ccccc2)n1C,inactive,inactive,inactive,inactive,inactive,inactive,inactive,inactive,inactive,–,–,inactive,inactive,inactive,inactive,–,inactive,–,inactive,inactive
CC(=O)CCC(C)C,inactive,inactive,inactive,inactive,inactive,inactive,inactive,inactive,inactive,inactive,–,inactive,inactive,inactive,inactive,–,inactive,–,–,inactive
CC1=C(/C=C/C(C)=C/C=C/C(C)=C/C(=O)O)C(C)(C)CCC1,inactive,inactive,inactive,inactive,inactive,inactive,inactive,inactive,–,54.9 µM (active),inactive,33.5 µM (active) and 54.4 µM (active),77 µM (active) and 61.1 µM (active),29.8 µM (active) and 61.2 µM (active) and 54.4 µM (active),inactive,–,inactive,–,inactive,–
CN(C)Cc1cc(CN(C)C)c(O)c(CN(C)C)c1,inactive,inactive,inactive,inactive,inactive,inactive,inactive,inactive,inactive,inactive,–,inactive,inactive,inactive,inactive,inactive,inactive,inactive,inactive,inactive
